IDE inh: inhibitors of human insulin-degrading enzyme in cells | P14735 | HEK cells, FAbetaB cleavage, fluorescence polarization | inhibition, % at 5.59 µM | actives 0.41% (n = 320,000) | AID 434962;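 active means percent inhibition above the average of all tested compounds plus 3 SD, set per screening campaign, cut at about 16% in these data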;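 further: IDE supplied by intact live HEK cells; FP after avidin binding of uncleaved biotin substrate so inhibition keeps polarization high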
Target sequence (P14735 whole entry, looked up): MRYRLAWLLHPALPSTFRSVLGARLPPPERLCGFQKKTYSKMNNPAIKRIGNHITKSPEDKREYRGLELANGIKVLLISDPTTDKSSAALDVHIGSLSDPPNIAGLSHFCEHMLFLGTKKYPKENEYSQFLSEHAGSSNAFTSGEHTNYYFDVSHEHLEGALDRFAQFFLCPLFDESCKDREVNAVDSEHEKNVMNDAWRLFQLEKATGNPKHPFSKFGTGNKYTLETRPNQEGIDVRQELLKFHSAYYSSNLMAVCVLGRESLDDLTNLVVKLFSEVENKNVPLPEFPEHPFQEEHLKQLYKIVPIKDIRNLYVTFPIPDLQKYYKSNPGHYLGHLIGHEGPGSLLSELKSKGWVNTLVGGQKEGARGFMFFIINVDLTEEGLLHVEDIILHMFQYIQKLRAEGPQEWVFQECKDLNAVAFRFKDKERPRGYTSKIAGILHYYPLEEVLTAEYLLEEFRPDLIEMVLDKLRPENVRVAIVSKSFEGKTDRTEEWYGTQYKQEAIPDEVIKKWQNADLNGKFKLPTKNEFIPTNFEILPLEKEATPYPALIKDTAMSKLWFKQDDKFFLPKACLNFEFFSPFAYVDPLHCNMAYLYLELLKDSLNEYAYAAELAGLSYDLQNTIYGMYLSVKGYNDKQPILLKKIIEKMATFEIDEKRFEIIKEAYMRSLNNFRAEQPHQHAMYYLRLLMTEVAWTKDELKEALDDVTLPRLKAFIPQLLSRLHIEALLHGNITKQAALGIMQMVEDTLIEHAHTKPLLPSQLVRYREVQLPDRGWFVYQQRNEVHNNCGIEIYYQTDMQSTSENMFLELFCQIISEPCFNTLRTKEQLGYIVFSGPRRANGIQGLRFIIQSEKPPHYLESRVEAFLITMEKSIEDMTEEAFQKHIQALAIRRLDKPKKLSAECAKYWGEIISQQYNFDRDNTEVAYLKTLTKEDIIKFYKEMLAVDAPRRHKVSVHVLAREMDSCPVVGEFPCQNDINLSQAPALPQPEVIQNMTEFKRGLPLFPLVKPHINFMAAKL
RTF Ca sens inh: cardiac RTF calcium desensitization. P19429+P45379. IANBD-labeled cardiac RTF, Ca2+ fluorescence. inhibition, % at 7.15 µM. actives 0.12% (n = 340,000). AID 493244;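 active means inhibition above the mean inhibition of all tested compounds plus 3 SD, cut at about 17% in these data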;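 further: assay run at fixed EC70 calcium of 1.6 mM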
CRFR2-BP ag: agonists of human CRF-binding protein/CRF-R2 receptor complex. activation, % at 13.2 µM. HEK293 CRF-R2/CRF-BP, calcium dye fluorescence (FLIPR); percent of saturating CRF peptide response. AID 588473. actives 0.46% (n = 350,000);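 active means activation of at least 50%, plus an integration ratio under a set limit after plate pattern correction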
IDE act: IDE (human) activation, cell-based; activation, % at 5.96 µM; actives 0.073% (n = 340,000); HEK cells, FAbeta-B cleavage, fluorescence polarization; 0% vehicle, 100% cell-free pure enzyme wells; P14735;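 active means activation above the mean of all tested compounds plus 3 SD, set per screening campaign, cut at about 17% in these data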
CRFR2-BP antag: antagonists of CRF-binding protein/CRF-R2 receptor complex; HEK293 CRF-R2/CRF-BP, CRF-induced calcium fluorescence; inhibition, % at 11.8 µM; actives 0.59% (n = 350,000); AID 588475;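 active means inhibition of the ligand-induced calcium signal above about 50% at the single tested concentration, limit read from the data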
cardiac RTF act: cardiac RTF calcium sensitization; P19429+P45379; IANBD-labeled TnC RTF fluorescence at EC20 calcium; 0% EC20 calcium, 100% full calcium; activation, % at 7.2 µM; actives 0.24% (n = 340,000); AID 493008;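 active means activation above the mean over all tested compounds plus 3 SD, cut at about 30% in these data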;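 further: rise in fluorescence read as greater calcium sensitivity of cardiac thin filaments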
A number is an active result; i = inactive; nt = no result shown. Compounds with a hit are over-represented: about 1.5% of the library has one in this group of screens.

SMILES	IDE inh	RTF Ca sens inh	CRFR2-BP ag	IDE act	CRFR2-BP antag	cardiac RTF act
CCNc1nc(NCC)n2c(SCc3ccc(F)cc3)nnc2n1	i	i	i	i	51	i
CC(=O)NC(Cc1cccc(F)c1)C(=O)NC1CCN(c2ncccc2[N+](=O)[O-])CC1 (centres undefined)	i	i	i	i	i	i
Cc1ccc(S(=O)(=O)N(CC(=O)N2CCOCC2)c2ccccc2F)cc1	i	i	i	i	i	i
CC(OC(=O)c1cc2ccccc2cc1O)C(=O)Nc1ccc(S(N)(=O)=O)cc1 (centres undefined)	i	i	i	i	i	i
CC(C)(C)c1nc(CN2CCCCC2)cc(CN2CCCCC2)c1O	i	i	i	i	81.4	i
CN(C)CCCN(C(=O)COc1ccc(Cl)cc1)c1nc2ccc(F)cc2s1	i	i	i	17.8	i	i
COc1ccc(C(=O)c2ccc([N+](=O)[O-])cc2)cc1S(=O)(=O)N1CCC(C(=O)O)CC1	i	i	i	i	i	i
Cc1ccc2cc(CCNS(=O)(=O)c3ccc(Br)cc3)c(=O)[nH]c2c1C	i	i	i	i	i	i
CC(=O)CC(=O)Nc1ccc2ccccc2c1	i	i	i	i	i	i
N#Cc1cc(C(=O)c2ccccc2O)cn(-c2ccc(Cl)cc2)c1=O	i	nt	52.7	nt	i	nt
Oc1ccccc1C1CCCCC1c1ccccc1 (centres undefined)	i	i	i	i	i	i
C[C@]12CCC(O)CC1CCC1C2CC[C@]2(C)C(c3cc(C(F)(F)F)n[nH]3)CCC12 (some centres undefined)	i	i	54	i	i	i
CN(C)c1ccc(C=C2SC(=S)N(Cc3ccco3)C2=O)cc1	nt	nt	169	nt	i	nt
C[C@@H]1[C@H]2[C@@H](O[C@@H]3O[C@H](CO)[C@@H](O)[C@H](O)[C@H]3O)OC=C(C(=O)O)[C@H]2C[C@@H]1O	i	i	i	i	i	i
Cc1c(-n2cc(C(=O)c3ccccc3O)cc(C#N)c2=O)c(=O)n(-c2ccccc2)n1C	i	i	138.5	i	i	i
COC(=O)c1sc(NC(=S)NC(=O)c2ccc(F)cc2)nc1C	i	nt	nt	nt	nt	nt
COc1ccc(NCC(O)COc2ccc(C(C)(C)C)cc2)cc1 (centres undefined)	i	i	i	21.6	i	i
CCC(=O)OCCNc1cc(SCCC(=O)OC)c2nonc2c1[N+](=O)[O-]	i	i	i	i	i	i
Cc1cc(C)n(CCNC(=O)c2cc(COc3ccc(F)cc3Cl)on2)n1	i	i	i	i	i	i
Cc1cc(C)c2sc(N(CCCN(C)C)C(=O)COc3ccc(Cl)cc3)nc2c1	i	i	i	26.9	i	i
CC1(C)CC(=O)C(N=Nc2ccc3ncsc3c2)=C(O)C1	i	i	i	i	i	i
CCOc1ccccc1N(CC(=O)N1CCOCC1)S(=O)(=O)c1ccc(SC)cc1	nt	i	109.1	i	i	i
O=S(=O)(c1ccc(NCc2ccccc2)cc1)N1CCOCC1	i	i	i	i	i	i
COc1ccccc1C1C2=C(N=c3s/c(=C/c4cccc(OCC(=O)O)c4)c(=O)n31)c1ccccc1CC2 (centres undefined)	i	i	i	i	65	i
O=C(Nc1ccccc1Cc1ccccc1)c1ccccc1NS(=O)(=O)c1ccc(Cl)s1	i	i	i	i	104.8	i
SMILES	IDE inh	RTF Ca sens inh	CRFR2-BP ag	IDE act	CRFR2-BP antag	cardiac RTF act
CSCc1nc2scc(-c3ccccc3)c2c(=O)[nH]1	nt	i	i	i	i	i
Cc1ccc(Cn2c(SCC(=O)N(C)C3CCS(=O)(=O)C3)nc3ccccc3c2=O)cc1 (centres undefined)	i	i	i	i	i	i
CC(C)CCN1C(=O)c2ccc(C(=O)Nc3ccc(O)cc3C(=O)O)cc2C1=O	i	i	i	i	i	i
Cc1ccc(O)c(C(=O)c2cc(C#N)c3nc4ccccc4n3c2)c1	i	i	66.4	i	i	i
CCN(CC)C(=O)C1=C(C)N(Cc2ccc(F)cc2)C(=O)C(CC(=O)NCc2ccco2)C1 (centres undefined)	nt	nt	i	nt	i	nt
Cc1cc(NS(=O)(=O)c2cc(Cl)sc2Cl)no1	i	i	i	i	i	i
COC(=O)c1ccc(CNC(=O)Cn2cnc3c(OCc4ccccc4)ncnc32)cc1	i	i	i	i	i	i
Cc1nc(C)c(Cc2ccccc2Cl)c(=O)[nH]1	i	i	i	i	i	i
CN(C)/C=N/c1nccc(-c2cccs2)n1	i	i	54.1	i	i	i
O=c1c2cc(C(F)(F)F)ccc2sn1-c1ccccc1	nt	nt	60.8	nt	i	nt
CCCNS(=O)(=O)c1cccc(C(=O)NC2CCCc3ccccc32)c1 (centres undefined)	i	i	i	i	52	i
CCOC(=O)C(NC(=O)c1cccnc1)(Nc1cccc(C)n1)C(F)(F)F (centres undefined)	i	i	i	i	i	i
O=C(NC1CCN(Cc2ccccc2)C1)c1cc(S(=O)(=O)N2CCOCC2)ccc1Cl (centres undefined)	i	i	i	i	i	i
CCOC(=O)c1cc([N+](=O)[O-])sc1NC(=O)c1ccc(S(=O)(=O)N2CC3(C)CC2CC(C)(C)C3)cc1 (centres undefined)	i	i	152.4	i	i	i
Cc1c(CC(Cl)(Cl)Cl)c2c(n1O)CC(C)(C)CC2=O	i	i	55.0	i	74.3	i
COc1ccccc1NC(=O)c1ccc(S(=O)(=O)N2CCCC(C)C2)cc1 (centres undefined)	i	i	i	i	i	i
COc1cccc(/C(O)=C/c2nc3ccc(C(=O)NCCc4ccc(Cl)cc4)cc3[nH]c2=O)c1	nt	i	140	i	i	99
COc1cccc2c1C(=O)c1c(O)c3c(c(O)c1C2=O)CC(O)(C(C)=O)CC3OC1CC(N(C)C)C(O)C(C)O1 (centres undefined)	nt	i	89.2	i	i	190.0
COc1ccccc1N1C(=O)C2C(C(=O)c3ccccc3)=NN(c3ccc(C)cc3)C2C1=O (centres undefined)	i	nt	91	nt	i	nt
CC(=O)NC(Cc1cccc(C)c1)C(=O)NC1CCN(c2ncccc2[N+](=O)[O-])CC1 (centres undefined)	i	i	i	i	56.7	i
Nc1ccc(-c2cnc3ccccc3n2)cc1	i	nt	i	nt	i	nt
NC(=O)c1ccc(NCc2ccco2)c([N+](=O)[O-])c1	i	i	i	i	71	i
COc1cccc(/C=N/n2c(N)c(S(=O)(=O)c3cccs3)c3nc4ccccc4nc32)c1	i	i	i	i	i	i
CC1=NOC(=O)/C1=C\c1ccc(-c2ccc(Br)cc2)o1	nt	i	69.5	i	i	i
COc1ccc(C2C=C(c3ccccc3)Nc3ncnn32)cc1 (centres undefined)	i	i	i	i	i	i
O=C(CCN1C(=O)/C(=C\c2cccc(Br)c2)SC1=S)N1CCOCC1	i	i	i	i	63.8	i
O=C(CC(CC(=O)c1ccccc1)c1ccncc1)c1ccccc1	nt	i	i	i	86.3	i

Bioassay records (PubChem BioAssay)
